Results from the supplement of paper PMC11732987, “Enantioselective OTUD7B fragment discovery through chemoproteomics screening and high-throughput optimisation” (Communications Chemistry, 2025).

Experiments:
Experiment in all cases: log2 ratio of Biotin-Ahx-Ub-VS probe labelling (fragment/DMSO); higher = less target engagement (more negative = stronger competition), active = hit call of the paper (q ≤ 0.05, log2 ratio ≤ -1)
Conditions in all cases: compound concentration: 200 uM; treatment time: 3 h
USP19 = biological target: T1, USP19 (UniProt O94966)
T1 sequence (whole entry): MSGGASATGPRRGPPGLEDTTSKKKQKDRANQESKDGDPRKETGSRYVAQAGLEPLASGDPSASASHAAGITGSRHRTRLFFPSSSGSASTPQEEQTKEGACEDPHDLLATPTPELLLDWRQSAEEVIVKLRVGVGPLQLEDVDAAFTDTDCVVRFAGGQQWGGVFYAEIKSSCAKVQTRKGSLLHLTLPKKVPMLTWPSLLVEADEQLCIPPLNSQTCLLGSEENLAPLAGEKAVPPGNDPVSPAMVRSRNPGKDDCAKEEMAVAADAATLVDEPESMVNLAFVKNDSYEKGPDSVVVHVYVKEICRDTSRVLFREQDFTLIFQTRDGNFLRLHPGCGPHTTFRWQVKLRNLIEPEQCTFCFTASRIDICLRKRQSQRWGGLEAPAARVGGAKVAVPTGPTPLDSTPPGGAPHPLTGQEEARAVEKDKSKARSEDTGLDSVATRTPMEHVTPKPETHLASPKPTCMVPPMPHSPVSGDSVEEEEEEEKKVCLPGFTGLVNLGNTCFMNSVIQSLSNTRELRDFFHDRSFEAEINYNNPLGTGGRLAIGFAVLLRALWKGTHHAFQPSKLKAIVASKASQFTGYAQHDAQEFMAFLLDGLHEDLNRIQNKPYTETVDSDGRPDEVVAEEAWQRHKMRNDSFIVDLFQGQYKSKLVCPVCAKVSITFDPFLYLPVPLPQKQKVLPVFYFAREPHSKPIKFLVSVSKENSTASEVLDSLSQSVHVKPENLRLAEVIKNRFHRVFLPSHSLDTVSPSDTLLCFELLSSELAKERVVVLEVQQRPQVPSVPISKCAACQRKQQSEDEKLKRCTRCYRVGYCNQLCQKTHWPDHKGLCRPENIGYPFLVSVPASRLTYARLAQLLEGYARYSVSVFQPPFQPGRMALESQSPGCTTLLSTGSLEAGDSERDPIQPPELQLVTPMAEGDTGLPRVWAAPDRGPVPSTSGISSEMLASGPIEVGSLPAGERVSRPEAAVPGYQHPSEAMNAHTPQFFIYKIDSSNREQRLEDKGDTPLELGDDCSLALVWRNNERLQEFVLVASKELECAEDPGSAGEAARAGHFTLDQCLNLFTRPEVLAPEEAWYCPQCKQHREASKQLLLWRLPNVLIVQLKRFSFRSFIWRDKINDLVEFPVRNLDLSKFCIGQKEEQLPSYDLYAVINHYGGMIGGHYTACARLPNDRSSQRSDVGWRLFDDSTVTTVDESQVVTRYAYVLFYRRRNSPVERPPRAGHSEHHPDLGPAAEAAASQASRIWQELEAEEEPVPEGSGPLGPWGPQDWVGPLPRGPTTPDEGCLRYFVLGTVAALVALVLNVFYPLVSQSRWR
In short: (§1)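 The table lists average log2 ratios of fragment over vehicle, from an unpaired t-test on global-median-normalised Spectronaut label-free quantities. Proteins with ≥2 unique peptides were used. Samples were HEK293T lysate (495 µg) treated in triplicate with fragment at 200 µM or vehicle for 3 h, then with Biotin-Ahx-Ub-VS (0.5 µM final) for 1 h, with labelled DUBs NeutrAvidin-enriched and run by diaPASEF LC-MS/MS.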

USP22 = biological target: T2, USP22 (UniProt Q9UPT9)
T2 sequence (whole entry): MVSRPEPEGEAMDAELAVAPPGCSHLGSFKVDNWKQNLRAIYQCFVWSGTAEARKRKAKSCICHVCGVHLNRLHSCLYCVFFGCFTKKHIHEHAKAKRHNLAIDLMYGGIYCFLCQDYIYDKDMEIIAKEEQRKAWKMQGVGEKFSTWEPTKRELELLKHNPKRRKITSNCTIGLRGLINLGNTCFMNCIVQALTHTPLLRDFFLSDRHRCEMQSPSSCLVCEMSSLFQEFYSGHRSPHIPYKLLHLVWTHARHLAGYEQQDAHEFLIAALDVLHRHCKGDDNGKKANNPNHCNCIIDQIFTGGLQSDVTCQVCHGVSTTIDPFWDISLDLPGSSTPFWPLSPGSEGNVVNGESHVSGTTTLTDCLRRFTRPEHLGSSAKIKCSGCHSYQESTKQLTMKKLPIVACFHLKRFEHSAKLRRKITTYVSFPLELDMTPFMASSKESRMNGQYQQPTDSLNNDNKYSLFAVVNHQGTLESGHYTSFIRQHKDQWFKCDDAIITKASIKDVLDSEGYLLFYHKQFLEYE
In short: as §1

USP24 = USP24 (UniProt Q9UPU5)
In short: as §1

USP25 = biological target: T3, USP25 (UniProt Q9UHP3)
T3 sequence (whole entry): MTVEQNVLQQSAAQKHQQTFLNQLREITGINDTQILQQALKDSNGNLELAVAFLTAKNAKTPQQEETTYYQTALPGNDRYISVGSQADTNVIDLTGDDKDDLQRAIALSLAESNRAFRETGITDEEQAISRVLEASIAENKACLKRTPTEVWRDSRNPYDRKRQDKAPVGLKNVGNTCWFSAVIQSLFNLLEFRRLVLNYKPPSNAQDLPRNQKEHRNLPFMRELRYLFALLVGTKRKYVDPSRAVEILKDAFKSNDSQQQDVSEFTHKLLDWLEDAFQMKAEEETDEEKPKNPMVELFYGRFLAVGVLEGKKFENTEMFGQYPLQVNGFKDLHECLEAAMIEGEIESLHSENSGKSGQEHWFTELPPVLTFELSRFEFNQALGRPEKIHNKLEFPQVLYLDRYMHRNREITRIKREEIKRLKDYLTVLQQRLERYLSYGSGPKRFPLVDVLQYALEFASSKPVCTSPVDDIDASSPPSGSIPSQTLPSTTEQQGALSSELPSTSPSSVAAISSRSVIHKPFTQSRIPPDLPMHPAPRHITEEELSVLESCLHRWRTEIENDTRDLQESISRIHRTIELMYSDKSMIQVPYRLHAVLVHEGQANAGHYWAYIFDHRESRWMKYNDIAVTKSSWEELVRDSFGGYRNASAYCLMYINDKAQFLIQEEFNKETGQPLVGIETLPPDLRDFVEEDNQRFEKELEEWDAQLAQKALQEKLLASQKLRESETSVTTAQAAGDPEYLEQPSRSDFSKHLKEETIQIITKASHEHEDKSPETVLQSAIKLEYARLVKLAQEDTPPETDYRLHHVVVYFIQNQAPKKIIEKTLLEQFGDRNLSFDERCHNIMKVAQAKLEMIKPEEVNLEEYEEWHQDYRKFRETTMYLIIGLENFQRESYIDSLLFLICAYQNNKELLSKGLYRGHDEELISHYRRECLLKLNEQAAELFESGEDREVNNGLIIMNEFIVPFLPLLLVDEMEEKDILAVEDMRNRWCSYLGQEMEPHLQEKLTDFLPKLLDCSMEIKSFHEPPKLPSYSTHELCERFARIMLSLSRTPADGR
In short: as §1

USP28 = biological target: T4, USP28 (UniProt Q96RU2)
T4 sequence (whole entry): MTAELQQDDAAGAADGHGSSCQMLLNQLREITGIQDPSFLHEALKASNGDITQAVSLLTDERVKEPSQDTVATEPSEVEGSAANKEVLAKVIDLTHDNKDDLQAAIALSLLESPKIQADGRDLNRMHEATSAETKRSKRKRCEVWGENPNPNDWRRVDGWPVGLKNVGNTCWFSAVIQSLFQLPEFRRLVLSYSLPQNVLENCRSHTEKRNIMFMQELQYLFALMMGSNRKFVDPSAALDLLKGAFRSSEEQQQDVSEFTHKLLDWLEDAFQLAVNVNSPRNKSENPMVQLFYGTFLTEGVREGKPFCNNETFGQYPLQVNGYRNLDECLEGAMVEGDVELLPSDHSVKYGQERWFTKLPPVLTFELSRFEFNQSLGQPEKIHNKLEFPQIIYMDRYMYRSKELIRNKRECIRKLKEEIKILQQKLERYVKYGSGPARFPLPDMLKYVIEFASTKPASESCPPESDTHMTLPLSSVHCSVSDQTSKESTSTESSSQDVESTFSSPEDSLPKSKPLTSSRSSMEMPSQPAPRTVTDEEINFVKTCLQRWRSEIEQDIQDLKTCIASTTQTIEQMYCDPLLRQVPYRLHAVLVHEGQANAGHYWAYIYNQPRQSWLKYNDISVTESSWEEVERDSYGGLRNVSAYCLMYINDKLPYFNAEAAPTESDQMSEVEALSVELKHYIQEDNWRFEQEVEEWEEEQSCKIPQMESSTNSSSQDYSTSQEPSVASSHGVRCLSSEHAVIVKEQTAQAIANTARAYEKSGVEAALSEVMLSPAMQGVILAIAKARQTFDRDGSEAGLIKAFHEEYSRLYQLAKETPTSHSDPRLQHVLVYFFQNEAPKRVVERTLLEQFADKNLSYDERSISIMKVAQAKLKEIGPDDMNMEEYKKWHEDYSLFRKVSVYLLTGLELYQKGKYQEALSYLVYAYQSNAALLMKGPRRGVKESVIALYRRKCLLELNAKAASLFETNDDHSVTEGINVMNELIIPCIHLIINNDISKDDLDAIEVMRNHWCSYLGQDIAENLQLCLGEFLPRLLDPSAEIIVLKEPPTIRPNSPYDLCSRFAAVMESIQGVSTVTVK
In short: as §1

Measured: log2 ratio of Biotin-Ahx-Ub-VS probe labelling

Sequence of USP24 (Q9UPU5 whole entry): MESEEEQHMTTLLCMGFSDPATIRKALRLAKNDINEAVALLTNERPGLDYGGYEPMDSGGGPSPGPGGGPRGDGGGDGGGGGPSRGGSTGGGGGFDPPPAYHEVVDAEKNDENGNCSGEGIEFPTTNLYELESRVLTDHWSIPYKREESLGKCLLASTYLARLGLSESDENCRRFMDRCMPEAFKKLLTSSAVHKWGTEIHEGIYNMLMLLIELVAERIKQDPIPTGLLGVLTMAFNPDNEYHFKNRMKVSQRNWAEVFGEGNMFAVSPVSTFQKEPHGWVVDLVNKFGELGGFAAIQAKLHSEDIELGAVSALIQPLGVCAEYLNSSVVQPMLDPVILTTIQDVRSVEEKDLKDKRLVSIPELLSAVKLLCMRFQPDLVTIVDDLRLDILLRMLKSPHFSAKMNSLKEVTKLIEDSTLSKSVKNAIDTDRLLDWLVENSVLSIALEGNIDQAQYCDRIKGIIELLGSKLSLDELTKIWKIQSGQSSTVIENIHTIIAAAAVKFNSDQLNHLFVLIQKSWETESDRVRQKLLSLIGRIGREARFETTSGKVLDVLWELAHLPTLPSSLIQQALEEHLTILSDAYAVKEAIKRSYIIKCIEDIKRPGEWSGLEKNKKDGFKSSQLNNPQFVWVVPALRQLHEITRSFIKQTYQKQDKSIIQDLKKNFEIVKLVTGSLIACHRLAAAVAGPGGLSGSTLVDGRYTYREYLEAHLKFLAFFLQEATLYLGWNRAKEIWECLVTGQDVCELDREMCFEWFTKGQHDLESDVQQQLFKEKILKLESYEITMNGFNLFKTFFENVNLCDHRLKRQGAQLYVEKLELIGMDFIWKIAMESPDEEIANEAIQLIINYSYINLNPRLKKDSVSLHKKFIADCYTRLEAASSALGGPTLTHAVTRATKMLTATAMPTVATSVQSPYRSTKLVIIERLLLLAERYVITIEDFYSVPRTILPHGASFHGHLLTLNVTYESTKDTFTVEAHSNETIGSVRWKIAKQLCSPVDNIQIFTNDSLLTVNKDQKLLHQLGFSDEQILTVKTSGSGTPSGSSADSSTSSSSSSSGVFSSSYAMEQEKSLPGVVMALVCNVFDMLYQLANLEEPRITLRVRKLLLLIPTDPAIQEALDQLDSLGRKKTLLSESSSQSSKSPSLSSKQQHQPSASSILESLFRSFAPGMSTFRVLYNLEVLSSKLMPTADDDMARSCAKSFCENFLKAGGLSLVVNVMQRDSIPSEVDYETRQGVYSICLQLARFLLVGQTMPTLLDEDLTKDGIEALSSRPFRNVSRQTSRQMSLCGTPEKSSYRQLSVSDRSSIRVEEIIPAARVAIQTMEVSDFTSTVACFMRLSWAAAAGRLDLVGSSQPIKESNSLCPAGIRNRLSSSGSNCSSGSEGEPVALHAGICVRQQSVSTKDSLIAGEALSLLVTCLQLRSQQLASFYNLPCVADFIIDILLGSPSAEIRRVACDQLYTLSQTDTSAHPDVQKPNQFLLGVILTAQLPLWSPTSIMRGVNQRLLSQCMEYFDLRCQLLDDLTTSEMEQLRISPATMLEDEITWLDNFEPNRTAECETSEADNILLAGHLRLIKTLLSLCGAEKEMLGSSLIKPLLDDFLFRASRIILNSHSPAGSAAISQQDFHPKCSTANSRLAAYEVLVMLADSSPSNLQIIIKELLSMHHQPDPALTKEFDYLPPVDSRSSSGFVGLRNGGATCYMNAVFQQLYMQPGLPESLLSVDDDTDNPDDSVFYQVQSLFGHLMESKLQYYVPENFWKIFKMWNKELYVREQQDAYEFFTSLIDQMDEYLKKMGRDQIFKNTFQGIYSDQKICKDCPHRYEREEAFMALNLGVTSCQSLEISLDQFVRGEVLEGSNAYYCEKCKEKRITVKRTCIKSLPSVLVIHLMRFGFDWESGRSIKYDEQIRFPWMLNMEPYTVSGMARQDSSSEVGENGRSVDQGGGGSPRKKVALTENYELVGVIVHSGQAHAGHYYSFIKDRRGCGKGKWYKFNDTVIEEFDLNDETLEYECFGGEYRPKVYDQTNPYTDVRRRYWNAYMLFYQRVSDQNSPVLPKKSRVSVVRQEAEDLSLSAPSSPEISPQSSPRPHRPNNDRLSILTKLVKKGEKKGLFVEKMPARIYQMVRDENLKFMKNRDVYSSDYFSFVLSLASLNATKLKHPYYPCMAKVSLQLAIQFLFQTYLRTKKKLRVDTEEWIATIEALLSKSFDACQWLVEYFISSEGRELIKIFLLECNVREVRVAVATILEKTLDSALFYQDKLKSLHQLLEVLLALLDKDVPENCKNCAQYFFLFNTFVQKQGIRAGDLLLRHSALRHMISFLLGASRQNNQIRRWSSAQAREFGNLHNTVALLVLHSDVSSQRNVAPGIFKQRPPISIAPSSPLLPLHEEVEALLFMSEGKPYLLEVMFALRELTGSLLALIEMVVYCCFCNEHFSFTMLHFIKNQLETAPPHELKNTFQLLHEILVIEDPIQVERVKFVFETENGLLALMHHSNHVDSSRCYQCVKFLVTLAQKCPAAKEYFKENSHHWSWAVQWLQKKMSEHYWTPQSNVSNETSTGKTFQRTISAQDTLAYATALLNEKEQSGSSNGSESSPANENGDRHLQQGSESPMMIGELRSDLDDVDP

O=C(CCl)N1CCC(O)(Cc2ccc(F)cc2)C1 (stereo not given)
inactive: USP19 -0.323 | USP22 -0.265 | USP24 -0.262 | USP25 -0.107 | USP28 -0.353
